The values that follow come from ChEMBL document CHEMBL1961873, “Compounds: GSK PKIS; Assays: Nanosyn kinase panel” (2012).

Assay [1] has as its target Mitogen-activated protein kinase kinase kinase kinase 4 (Homo sapiens) (UniProt O95819). The settings on record: at 1 µM.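 Note: reported figure is an averaged inhibition value.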
Assay [2] concerns the target Dual specificity mitogen-activated protein kinase kinase 1 (Homo sapiens) (UniProt Q02750). The settings on record: at 0.1 µM.
Assay [3] shares this target. Particulars: at 1 µM.
The target in assay [4] is Misshapen-like kinase 1 (Homo sapiens) (UniProt Q8N4C8). Particulars: at 0.1 µM.
Sequence of Misshapen-like kinase 1 (Homo sapiens) (Q8N4C8 whole entry, looked up): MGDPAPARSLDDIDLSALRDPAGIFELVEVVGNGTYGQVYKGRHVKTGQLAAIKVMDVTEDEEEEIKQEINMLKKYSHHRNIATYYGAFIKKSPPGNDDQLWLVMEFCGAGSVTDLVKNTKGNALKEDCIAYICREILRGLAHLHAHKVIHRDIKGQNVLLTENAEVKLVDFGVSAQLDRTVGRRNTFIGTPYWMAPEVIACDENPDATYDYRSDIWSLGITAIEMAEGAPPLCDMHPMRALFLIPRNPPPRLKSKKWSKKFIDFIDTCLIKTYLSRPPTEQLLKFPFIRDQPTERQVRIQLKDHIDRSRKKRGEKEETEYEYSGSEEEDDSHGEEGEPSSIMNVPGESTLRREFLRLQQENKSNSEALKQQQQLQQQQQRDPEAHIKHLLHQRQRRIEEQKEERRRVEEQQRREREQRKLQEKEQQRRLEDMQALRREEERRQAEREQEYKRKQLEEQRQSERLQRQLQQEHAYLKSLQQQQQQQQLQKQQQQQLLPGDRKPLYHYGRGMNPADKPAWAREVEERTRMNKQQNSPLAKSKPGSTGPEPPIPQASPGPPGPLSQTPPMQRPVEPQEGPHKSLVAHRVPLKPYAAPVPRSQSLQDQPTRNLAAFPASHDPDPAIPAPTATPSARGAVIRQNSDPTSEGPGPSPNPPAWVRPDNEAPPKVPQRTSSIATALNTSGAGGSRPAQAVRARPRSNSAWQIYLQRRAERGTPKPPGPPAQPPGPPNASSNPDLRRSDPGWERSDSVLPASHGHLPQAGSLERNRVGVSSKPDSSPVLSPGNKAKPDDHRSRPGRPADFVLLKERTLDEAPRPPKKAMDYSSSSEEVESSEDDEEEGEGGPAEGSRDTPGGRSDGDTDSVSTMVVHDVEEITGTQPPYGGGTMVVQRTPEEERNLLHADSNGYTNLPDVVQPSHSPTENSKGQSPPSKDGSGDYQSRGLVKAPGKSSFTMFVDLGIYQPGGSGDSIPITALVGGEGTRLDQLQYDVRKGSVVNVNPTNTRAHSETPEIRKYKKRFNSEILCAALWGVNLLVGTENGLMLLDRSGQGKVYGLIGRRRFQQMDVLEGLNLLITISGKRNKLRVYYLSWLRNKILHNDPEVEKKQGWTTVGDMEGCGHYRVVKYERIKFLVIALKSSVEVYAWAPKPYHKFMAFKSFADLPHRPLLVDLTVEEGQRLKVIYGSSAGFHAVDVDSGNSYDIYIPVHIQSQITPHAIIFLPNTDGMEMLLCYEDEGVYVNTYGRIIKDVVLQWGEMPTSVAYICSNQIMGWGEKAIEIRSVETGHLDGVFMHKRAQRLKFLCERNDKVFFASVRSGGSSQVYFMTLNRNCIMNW
The target is the same in assay [5]. The settings on record: at 1 µM.
The target in assay [6] is T1, Serine/threonine-protein kinase 4 (Homo sapiens) (UniProt Q13043).
T1 sequence (whole entry): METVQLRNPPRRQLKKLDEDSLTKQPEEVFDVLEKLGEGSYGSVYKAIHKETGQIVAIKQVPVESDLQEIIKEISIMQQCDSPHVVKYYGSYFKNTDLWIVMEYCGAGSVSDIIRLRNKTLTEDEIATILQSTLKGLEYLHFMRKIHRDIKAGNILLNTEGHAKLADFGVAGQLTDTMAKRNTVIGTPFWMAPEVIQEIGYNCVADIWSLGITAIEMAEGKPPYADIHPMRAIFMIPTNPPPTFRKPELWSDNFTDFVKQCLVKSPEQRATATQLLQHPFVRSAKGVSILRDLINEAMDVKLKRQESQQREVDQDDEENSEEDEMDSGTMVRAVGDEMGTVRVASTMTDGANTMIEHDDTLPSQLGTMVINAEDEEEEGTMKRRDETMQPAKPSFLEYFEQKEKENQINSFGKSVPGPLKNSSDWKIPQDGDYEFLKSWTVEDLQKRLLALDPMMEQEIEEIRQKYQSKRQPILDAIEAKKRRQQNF
The settings on record: at 0.1 µM.

For assay [7], the target named is T1, Serine/threonine-protein kinase 4 (Homo sapiens). Particulars: at 1 µM.
Assay [8] has as its target T2, Serine/threonine-protein kinase 3 (Homo sapiens) (UniProt Q13188).
T2 sequence (whole entry): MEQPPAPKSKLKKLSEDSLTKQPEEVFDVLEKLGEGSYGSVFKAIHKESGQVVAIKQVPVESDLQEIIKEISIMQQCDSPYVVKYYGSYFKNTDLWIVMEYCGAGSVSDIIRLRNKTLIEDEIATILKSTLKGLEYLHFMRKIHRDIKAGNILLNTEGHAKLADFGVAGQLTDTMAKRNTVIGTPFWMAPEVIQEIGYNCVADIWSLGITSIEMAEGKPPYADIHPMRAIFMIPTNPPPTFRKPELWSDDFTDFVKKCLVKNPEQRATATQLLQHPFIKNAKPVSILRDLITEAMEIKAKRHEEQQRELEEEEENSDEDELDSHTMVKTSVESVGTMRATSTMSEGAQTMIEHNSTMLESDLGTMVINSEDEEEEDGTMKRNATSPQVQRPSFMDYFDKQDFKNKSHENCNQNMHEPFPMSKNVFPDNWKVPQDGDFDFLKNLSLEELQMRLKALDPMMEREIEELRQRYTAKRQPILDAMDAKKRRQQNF
The settings on record: at 0.1 µM.

The target in assay [9] is T2, Serine/threonine-protein kinase 3 (Homo sapiens). Particulars: at 1 µM.
The target of assay [10] is Serine/threonine-protein kinase 26 (Homo sapiens) (UniProt Q9P289). The settings on record: at 0.1 µM.
Sequence of Serine/threonine-protein kinase 26 (Homo sapiens) (Q9P289 2-416 limits assumed): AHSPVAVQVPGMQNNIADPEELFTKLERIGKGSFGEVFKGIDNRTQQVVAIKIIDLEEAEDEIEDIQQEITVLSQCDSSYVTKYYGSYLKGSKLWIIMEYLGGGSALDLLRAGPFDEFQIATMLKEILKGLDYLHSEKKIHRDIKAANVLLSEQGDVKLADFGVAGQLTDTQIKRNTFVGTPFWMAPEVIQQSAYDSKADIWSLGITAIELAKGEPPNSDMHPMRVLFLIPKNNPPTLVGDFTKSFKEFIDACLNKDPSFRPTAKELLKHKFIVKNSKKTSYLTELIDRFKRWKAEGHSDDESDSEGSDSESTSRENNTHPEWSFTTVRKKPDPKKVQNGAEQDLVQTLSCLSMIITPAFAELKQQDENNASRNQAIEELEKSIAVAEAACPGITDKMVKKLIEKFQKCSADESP

Sequence of Mitogen-activated protein kinase kinase kinase kinase 4 (Homo sapiens) (O95819 2-1239 limits assumed): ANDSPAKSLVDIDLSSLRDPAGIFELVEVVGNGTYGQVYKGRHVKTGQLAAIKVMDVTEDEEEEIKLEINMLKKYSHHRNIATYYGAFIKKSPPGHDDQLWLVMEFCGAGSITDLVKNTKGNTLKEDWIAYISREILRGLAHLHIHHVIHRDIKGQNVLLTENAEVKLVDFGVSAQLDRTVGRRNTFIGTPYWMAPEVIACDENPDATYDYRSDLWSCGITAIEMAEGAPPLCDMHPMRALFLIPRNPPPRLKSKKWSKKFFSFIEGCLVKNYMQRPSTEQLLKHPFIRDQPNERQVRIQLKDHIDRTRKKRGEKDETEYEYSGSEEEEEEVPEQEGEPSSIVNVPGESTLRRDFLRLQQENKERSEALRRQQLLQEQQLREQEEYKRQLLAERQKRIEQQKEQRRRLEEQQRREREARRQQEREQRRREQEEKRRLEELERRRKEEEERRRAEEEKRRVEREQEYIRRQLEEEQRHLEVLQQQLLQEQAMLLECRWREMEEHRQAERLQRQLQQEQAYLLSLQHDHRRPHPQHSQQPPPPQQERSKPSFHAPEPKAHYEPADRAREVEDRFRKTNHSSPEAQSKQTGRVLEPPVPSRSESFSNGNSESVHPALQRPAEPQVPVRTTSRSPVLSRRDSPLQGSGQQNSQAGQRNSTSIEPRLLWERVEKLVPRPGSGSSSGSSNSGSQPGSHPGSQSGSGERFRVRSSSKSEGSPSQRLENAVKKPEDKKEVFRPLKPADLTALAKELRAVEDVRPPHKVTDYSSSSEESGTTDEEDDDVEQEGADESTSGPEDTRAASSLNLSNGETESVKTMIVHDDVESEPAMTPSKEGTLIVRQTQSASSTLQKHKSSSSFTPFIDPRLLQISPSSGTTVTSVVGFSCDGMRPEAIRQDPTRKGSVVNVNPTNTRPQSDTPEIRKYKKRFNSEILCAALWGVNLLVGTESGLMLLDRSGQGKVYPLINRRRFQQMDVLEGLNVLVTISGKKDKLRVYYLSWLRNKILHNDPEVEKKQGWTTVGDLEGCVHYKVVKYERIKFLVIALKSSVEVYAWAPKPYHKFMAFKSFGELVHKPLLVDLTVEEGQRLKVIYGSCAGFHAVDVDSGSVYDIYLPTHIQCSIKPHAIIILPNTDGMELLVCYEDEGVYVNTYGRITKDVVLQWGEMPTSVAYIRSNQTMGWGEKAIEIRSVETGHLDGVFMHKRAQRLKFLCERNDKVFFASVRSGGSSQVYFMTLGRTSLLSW
Sequence of Dual specificity mitogen-activated protein kinase kinase 1 (Homo sapiens) (Q02750 whole entry): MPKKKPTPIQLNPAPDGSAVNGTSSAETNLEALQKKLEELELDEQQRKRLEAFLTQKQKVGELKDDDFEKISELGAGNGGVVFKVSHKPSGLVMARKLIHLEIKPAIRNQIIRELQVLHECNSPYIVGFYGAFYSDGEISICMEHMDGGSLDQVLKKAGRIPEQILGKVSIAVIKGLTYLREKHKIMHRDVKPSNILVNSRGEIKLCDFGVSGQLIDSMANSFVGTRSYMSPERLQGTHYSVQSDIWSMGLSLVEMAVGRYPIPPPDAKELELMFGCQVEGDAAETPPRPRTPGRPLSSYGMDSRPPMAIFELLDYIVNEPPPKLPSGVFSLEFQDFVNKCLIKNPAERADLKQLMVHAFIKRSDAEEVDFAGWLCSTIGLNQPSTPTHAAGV

One may read the inhibition as the change of the read-out against control, counted positive when it falls. `CCCN1CCC=C(c2ccc(Nc3nc(Nc4ccccc4C(N)=O)c4cc[nH]c4n3)c(C)c2)C1`: the inhibition in assay [1] stood at 65.3%; in [2] it was 7.02%; in [3], 28.7%; in assay [4], 14.8%; in assay [5] it was 55.2%; in [6] it was 9.53%. Besides, the inhibition in [7] was 42.5%; in [8] it was 5.37%; in [9], 21.2%; in assay [10], -2.63%.
With `CC1=C(C(=O)Nc2ccc3[nH]ncc3c2)C(c2ccc(F)cc2)NC(=O)N1` (stereo not given), the inhibition in assay [1] was determined as 11.1%; in [2] it was 2.25%; in [3], 5.95%; in [4], 7.37%; in assay [5] it was 13%; in assay [6], 1.11%. Also, the inhibition in [7] was found to be 5.91%; in [8], 1.29%; in assay [9] it was 6.58%; in assay [10], 0.66%.
With `NS(=O)(=O)c1ccc(N/N=C2\C(=O)Nc3ccc(C(=O)NCCc4c[nH]cn4)cc32)cc1`, the inhibition in [1] was 40%; in assay [2] it was 6.81%; in assay [3] it was 16.3%; in assay [4] it was 11.2%; in [5], 32.6%; in assay [6], 56.3%. In addition, the inhibition was 86.7% in [7], 46.5% in assay [8], 83.5% in assay [9] and -0.45% in assay [10].
Regarding `CS(=O)(=O)Nc1ccc(N/C=C2\C(=O)Nc3ccccc32)cc1`, the inhibition was 73% in assay [1]; -3.18% in assay [2]; -0.2% in assay [3]; 11.8% in assay [4]; 63.8% in assay [5]; 6.72% in [6]. In addition, the inhibition in assay [7] is 51.9%; in assay [8], -0.42%; in [9] it was 24.6%; in [10] it was 0.42%.
`N#Cc1c(NC(=O)c2cccc3ccccc23)sc2c1CCCC2`: the inhibition in assay [1] came to 13.8%; in [2], 3.76%; in assay [3], 3.46%; in assay [4] it was 5.15%; in assay [5] it was 11.1%; in assay [6] it was 3.4%. Also, the inhibition in [7] was 4.3%; in assay [8] it was 2.39%; in [9], 3.8%; in assay [10], -1.1%.
For `COc1cc2ncn(-c3cc(O[C@@H](C)c4ccccc4Cl)c(C(N)=O)s3)c2cc1OC`, the inhibition in assay [1] was determined as 32%; in assay [2] it was 4.3%; in [3], 3.99%; in assay [4], 9.25%; in assay [5] it was 28.5%; in [6], 8.63%. Also, the inhibition in [7] was 40.3%; in assay [8] it was 11.8%; in assay [9], 34.8%; in [10], -3.61%.
On to `CCN1CCC(CC(=O)Nc2n[nH]c3nc(-c4cccs4)c(Br)cc23)CC1`, for which the inhibition is 9.82% in assay [1]; -3.83% in [2]; -4.66% in [3]; -1.72% in assay [4]; 5.84% in assay [5]; -4.72% in [6]. For the same compound, the inhibition in assay [7] is -4.38%; in [8] it was -4.72%; in assay [9], -2.74%; in assay [10], 2.05%.
Turning to `Cc1cc(O)cc(C)c1/C=C/c1cncc(-c2nn[nH]n2)c1`, the inhibition in assay [1] came out at 25.3%; in assay [2], 6.51%; in [3], 5.24%; in assay [4], 9.23%; in assay [5], 21.7%; in [6] it was 3.48%. For the same compound, the inhibition was 9.22% in [7], 4.45% in [8], 10.7% in [9] and -1.84% in assay [10].
As to `COc1cc2ncn(-c3cc(OCc4ccccc4C(F)(F)F)c(C(N)=O)s3)c2cc1OC`, the inhibition stood at 30.1% in assay [1]; 2.39% in assay [2]; 2.9% in assay [3]; 7.46% in [4]; 25.5% in assay [5]; 14.3% in assay [6]. Moreover, the inhibition in assay [7] was 55.5%; in assay [8], 15.2%; in [9], 52.8%; in assay [10], -4.21%.
In the case of `O=C1NC(=O)C(c2cccc(Cl)c2)=C1Nc1ccc(O)c(Cl)c1`, the inhibition in assay [1] stood at 7.19%; in [2], 0.81%; in assay [3], 7.65%; in assay [4], 2.81%; in assay [5], 7.79%; in assay [6], 33.6%. Moreover, the inhibition came to 75.2% in assay [7], 24.3% in assay [8], 66.8% in assay [9] and 1.93% in [10].
As for `Nc1nc(-c2ccc3c(c2)C(=Cc2cc(Br)c(O)c(Br)c2)C(=O)N3)cs1`, the inhibition in assay [1] was 75.3%; in [2] it was -1.03%; in assay [3], -1.25%; in [4] it was 10.2%; in assay [5], 56.9%; in assay [6], -2.22%. Besides, the inhibition in assay [7] is 9.55%; in assay [8], -2.3%; in assay [9], 12.2%; in [10], 0.73%.
As for `NC(=O)c1cccc(Nc2nccc(Nc3cccc4[nH]ncc34)n2)c1`, the inhibition was 39.2% in assay [1]; -4% in assay [2]; 0.69% in [3]; 0.64% in [4]; 29% in [5]; -3.17% in assay [6]. Besides, the inhibition in [7] is 13.3%; in assay [8], -4.57%; in assay [9], 6.87%; in [10], -0.32%.
As to `Cc1ccc(NC(=O)c2ccnc(N3CCCC3)c2)cc1-c1ccc(C(=O)NCC2CC2)cc1`, the inhibition stood at 10.9% in assay [1]; 5.95% in [2]; 5.8% in [3]; 11.6% in assay [4]; 10.5% in assay [5]; 8.79% in assay [6]. Also, the inhibition amounted to 9.83% in assay [7], 9.39% in [8], 9.53% in [9] and 4.41% in [10].
As for `COc1cccc(-n2ncc3c(N/N=C/c4cccc(F)c4)ncnc32)c1`, the inhibition in assay [1] worked out at 35%; in [2], 3.46%; in [3], 3.27%; in assay [4], 7.28%; in [5] it was 25.8%; in [6], 3.89%. In addition, the inhibition is 8.39% in assay [7], 2.89% in assay [8], 6.96% in [9] and -0.8% in assay [10].
With `COc1cc2ncn(-c3cc(O[C@H](C)c4ccccc4Cl)c(C(N)=O)s3)c2cc1OC`, the inhibition in assay [1] was found to be 18.6%; in assay [2], 4.68%; in assay [3], 4.4%; in [4], 5.71%; in [5] it was 16.9%; in [6], 40.3%. Besides, the inhibition in [7] is 77%; in assay [8] it was 34.7%; in assay [9], 73.8%; in assay [10], -3.36%.
`CCc1cccc(NC(=O)Nc2ccc(Oc3ccc4nc(NC(=O)OC)[nH]c4c3)cc2)c1`: the inhibition in assay [1] was found to be 3.37%; in assay [2], 1.28%; in [3], 1.44%; in assay [4], 3.46%; in assay [5], 3.01%; in [6], 3.69%. Besides, the inhibition in assay [7] turned out to be 8.88%; in assay [8] it was 5.1%; in [9], 4.89%; in assay [10], 2.48%.
Take `COc1ccc2cc(-c3c(-c4ccncc4)nc(-c4ccc([S+](C)[O-])cc4)n3C)ccc2c1` (stereo not given): the inhibition was 8.42% in assay [1]; 4.05% in assay [2]; 3.39% in assay [3]; 3.38% in assay [4]; 9.34% in assay [5]; 4.01% in assay [6]. Also, the inhibition was 4.79% in assay [7], 6.01% in assay [8], 8.09% in assay [9] and -0.63% in assay [10].
